Inhibition data for one compound are collected here from ChEMBL document CHEMBL1961873, “Compounds: GSK PKIS; Assays: Nanosyn kinase panel” (2012).

Test [1] has as its target Protein kinase C gamma type (Homo sapiens) (UniProt P05129). To be noted: at 1 µM.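 Further: each value is an averaged percent inhibition of the enzyme.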
The target in test [2] is T1, Protein kinase C iota type (Homo sapiens) (UniProt P41743).
T1 sequence (whole entry): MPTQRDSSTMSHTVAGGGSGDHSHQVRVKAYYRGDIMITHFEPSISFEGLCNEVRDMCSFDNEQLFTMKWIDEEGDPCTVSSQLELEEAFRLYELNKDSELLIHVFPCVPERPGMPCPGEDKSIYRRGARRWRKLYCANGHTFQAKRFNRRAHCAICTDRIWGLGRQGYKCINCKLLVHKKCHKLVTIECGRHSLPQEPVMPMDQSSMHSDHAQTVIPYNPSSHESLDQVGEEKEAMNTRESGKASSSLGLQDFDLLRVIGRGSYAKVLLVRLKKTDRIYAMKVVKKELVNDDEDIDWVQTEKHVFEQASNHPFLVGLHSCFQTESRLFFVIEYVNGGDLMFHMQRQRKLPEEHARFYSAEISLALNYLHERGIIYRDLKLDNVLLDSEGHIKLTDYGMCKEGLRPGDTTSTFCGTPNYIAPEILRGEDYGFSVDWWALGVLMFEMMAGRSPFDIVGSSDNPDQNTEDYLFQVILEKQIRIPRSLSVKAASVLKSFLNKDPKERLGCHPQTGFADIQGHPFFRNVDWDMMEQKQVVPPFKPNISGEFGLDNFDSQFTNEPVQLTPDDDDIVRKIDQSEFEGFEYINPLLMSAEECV
The conditions noted are these: at 0.1 µM.

Test [3] deals with T1, Protein kinase C iota type (Homo sapiens). To be noted: at 1 µM.
The target of test [4] is Protein kinase C theta type (Homo sapiens) (UniProt Q04759). The conditions noted are these: at 0.1 µM.
For test [5] the target is unchanged. The conditions noted are these: at 1 µM.
The target of test [6] is Protein kinase C beta type (Homo sapiens) (UniProt P05771). The conditions noted are these: at 0.1 µM.
Test [7] shares this target. To be noted: at 1 µM.
For test [8], the target named is T2, Serine/threonine-protein kinase D1 (Homo sapiens) (UniProt Q15139).
T2 sequence (whole entry): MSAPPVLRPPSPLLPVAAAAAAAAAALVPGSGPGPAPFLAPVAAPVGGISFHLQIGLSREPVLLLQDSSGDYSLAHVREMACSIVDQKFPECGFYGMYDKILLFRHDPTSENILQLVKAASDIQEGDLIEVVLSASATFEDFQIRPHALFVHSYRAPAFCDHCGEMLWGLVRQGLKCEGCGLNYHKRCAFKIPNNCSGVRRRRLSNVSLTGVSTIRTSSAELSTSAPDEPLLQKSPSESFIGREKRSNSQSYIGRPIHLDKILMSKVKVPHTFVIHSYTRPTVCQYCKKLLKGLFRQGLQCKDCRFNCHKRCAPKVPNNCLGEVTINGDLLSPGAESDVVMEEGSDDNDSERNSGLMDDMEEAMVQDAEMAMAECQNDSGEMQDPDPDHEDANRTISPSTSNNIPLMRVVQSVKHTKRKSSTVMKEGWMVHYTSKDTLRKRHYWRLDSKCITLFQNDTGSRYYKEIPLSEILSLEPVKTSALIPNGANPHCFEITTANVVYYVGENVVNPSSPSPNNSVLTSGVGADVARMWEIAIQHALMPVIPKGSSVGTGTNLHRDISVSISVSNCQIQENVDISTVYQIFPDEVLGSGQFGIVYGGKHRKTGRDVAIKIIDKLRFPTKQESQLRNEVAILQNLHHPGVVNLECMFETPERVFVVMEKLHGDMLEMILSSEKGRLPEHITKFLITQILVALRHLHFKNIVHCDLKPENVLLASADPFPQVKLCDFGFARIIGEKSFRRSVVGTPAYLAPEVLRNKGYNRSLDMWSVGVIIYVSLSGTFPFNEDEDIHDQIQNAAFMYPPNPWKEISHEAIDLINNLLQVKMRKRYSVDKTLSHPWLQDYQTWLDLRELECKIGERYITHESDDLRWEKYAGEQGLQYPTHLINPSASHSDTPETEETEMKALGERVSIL
The conditions noted are these: at 0.1 µM.

Test [9] concerns the target T2, Serine/threonine-protein kinase D1 (Homo sapiens). The conditions noted are these: at 1 µM.
For test [10], the target named is T3, Serine/threonine-protein kinase D2 (Homo sapiens) (UniProt Q9BZL6).
T3 sequence (whole entry): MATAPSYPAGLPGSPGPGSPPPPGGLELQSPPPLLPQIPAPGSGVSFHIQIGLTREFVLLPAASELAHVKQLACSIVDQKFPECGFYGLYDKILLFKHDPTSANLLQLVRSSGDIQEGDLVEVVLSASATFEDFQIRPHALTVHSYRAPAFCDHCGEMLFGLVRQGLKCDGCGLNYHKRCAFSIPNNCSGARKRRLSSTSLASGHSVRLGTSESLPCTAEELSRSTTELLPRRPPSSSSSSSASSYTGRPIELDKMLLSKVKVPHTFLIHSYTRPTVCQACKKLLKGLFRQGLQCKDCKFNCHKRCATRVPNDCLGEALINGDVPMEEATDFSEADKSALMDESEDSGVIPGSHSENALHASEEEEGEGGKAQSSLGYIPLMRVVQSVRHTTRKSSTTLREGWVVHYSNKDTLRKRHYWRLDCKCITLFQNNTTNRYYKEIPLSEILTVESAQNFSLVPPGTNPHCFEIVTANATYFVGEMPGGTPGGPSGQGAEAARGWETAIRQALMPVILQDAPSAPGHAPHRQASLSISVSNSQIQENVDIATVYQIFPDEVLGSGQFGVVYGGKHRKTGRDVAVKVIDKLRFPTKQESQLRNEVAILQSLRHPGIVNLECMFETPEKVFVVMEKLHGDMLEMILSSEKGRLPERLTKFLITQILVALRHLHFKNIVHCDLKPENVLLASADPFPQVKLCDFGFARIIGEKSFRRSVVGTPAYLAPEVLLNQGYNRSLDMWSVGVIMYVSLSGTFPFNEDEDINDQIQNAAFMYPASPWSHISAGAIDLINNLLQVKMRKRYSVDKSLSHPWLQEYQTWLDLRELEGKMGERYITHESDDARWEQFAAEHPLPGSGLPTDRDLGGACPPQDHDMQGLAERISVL
To be noted: at 0.1 µM.

In test [11] the target is T3, Serine/threonine-protein kinase D2 (Homo sapiens). The conditions noted are these: at 1 µM.
The target in test [12] is T4, Serine/threonine-protein kinase D3 (Homo sapiens) (UniProt O94806).
T4 sequence (whole entry): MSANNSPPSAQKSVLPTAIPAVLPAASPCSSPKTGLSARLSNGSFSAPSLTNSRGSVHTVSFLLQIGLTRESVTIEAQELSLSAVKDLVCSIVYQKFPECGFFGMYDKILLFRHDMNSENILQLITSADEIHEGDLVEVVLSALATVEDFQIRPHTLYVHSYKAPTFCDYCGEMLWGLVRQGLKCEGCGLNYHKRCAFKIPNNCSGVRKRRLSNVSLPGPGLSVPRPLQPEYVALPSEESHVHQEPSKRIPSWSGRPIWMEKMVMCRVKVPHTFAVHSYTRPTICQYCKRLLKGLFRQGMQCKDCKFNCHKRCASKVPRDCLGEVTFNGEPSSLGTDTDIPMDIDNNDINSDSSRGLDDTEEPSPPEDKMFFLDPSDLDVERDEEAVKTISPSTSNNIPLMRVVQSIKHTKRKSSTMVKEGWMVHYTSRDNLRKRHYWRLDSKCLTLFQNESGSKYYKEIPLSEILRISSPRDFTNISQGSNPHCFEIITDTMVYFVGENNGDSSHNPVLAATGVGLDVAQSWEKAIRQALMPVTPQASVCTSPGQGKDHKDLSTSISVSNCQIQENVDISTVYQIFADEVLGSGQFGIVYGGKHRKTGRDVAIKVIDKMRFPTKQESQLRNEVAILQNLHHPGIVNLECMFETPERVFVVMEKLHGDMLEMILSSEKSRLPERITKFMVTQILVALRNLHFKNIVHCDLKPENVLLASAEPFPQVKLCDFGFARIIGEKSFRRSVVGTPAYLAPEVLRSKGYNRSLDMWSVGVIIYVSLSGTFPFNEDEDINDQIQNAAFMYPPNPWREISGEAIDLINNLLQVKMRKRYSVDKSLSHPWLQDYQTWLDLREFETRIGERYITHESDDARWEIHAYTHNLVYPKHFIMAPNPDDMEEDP
To be noted: at 0.1 µM.

The target of test [13] is T4, Serine/threonine-protein kinase D3 (Homo sapiens). The conditions noted are these: at 1 µM.
In test [14] the target is T5, cGMP-dependent protein kinase 1 (Homo sapiens) (UniProt Q13976).
T5 sequence (whole entry): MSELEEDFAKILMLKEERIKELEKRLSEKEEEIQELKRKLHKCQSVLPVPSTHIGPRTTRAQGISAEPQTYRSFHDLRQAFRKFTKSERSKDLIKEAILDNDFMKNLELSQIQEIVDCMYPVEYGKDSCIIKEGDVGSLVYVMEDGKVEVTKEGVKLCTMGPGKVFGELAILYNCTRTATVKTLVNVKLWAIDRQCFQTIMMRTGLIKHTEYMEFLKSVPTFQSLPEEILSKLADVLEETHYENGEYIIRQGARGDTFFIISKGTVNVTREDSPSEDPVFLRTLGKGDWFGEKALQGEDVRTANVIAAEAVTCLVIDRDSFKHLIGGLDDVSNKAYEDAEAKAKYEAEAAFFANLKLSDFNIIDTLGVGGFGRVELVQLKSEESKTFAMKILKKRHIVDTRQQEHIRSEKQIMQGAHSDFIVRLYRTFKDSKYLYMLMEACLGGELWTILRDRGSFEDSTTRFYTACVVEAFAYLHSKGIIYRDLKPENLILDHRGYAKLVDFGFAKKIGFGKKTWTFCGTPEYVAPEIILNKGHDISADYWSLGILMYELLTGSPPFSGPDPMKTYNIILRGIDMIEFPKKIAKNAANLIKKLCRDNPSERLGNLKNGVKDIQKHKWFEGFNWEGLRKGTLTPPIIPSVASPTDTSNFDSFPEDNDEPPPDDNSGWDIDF
To be noted: at 0.1 µM.

Test [15] deals with T5, cGMP-dependent protein kinase 1 (Homo sapiens). To be noted: at 1 µM.
The target in test [16] is T6, cGMP-dependent protein kinase 2 (Homo sapiens) (UniProt Q13237).
T6 sequence (whole entry): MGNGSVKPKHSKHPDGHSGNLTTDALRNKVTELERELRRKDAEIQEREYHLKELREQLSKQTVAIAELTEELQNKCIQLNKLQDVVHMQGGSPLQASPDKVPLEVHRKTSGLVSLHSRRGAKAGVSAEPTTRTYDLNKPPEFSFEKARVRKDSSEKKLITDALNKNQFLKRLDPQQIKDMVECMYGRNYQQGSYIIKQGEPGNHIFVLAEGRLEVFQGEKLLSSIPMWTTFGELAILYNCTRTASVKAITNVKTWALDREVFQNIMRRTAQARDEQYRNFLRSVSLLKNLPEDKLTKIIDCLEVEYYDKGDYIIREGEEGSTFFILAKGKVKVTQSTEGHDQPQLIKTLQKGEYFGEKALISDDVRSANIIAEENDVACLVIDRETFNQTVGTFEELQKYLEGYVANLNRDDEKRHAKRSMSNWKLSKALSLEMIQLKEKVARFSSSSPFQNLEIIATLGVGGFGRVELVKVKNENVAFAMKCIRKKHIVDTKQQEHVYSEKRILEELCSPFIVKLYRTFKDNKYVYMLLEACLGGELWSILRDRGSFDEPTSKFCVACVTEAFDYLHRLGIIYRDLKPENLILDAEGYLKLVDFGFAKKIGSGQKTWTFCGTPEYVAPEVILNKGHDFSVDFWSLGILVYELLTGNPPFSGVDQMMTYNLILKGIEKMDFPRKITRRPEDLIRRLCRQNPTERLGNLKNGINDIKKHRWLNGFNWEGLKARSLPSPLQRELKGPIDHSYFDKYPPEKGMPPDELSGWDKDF
The conditions noted are these: at 0.1 µM.

The target of test [17] is T6, cGMP-dependent protein kinase 2 (Homo sapiens). To be noted: at 1 µM.
Test [18] concerns the target T7, cAMP-dependent protein kinase catalytic subunit PRKX (Homo sapiens) (UniProt P51817).
T7 sequence (whole entry): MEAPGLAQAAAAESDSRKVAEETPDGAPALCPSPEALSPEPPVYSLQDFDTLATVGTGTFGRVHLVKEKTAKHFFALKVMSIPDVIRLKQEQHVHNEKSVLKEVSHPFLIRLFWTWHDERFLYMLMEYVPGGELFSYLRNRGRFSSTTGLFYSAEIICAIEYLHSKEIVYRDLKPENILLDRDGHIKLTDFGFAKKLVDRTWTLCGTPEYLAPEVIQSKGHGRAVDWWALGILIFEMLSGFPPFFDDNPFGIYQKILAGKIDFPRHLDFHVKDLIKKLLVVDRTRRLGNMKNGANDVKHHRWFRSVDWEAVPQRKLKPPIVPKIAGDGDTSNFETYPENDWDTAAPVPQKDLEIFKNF
To be noted: at 0.1 µM.

Test [19] addresses T7, cAMP-dependent protein kinase catalytic subunit PRKX (Homo sapiens). To be noted: at 1 µM.
Test [20] addresses Rho-associated protein kinase 1 (Homo sapiens) (UniProt Q13464). The conditions noted are these: at 0.1 µM.

Protein kinase C beta type (Homo sapiens), sequence (P05771 2-671 limits assumed): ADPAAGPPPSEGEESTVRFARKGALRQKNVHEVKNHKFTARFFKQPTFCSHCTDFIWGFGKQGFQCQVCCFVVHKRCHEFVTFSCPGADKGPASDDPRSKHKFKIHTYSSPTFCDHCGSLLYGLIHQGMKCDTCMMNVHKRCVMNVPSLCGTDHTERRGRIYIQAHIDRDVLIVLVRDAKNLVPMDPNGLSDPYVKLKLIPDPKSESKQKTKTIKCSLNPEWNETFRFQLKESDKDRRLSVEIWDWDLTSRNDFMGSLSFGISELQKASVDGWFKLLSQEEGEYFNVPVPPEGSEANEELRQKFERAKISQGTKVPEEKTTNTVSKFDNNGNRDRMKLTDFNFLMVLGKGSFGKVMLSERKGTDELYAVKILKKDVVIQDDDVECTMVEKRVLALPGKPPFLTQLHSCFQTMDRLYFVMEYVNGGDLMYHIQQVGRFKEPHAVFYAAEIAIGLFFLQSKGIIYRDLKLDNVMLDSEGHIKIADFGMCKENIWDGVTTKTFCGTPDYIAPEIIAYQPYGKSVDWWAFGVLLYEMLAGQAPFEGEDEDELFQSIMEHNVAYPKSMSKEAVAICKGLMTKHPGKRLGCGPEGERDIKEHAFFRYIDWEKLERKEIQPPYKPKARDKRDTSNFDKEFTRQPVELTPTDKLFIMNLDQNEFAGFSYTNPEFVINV
Protein kinase C theta type (Homo sapiens), sequence (Q04759 whole entry, looked up): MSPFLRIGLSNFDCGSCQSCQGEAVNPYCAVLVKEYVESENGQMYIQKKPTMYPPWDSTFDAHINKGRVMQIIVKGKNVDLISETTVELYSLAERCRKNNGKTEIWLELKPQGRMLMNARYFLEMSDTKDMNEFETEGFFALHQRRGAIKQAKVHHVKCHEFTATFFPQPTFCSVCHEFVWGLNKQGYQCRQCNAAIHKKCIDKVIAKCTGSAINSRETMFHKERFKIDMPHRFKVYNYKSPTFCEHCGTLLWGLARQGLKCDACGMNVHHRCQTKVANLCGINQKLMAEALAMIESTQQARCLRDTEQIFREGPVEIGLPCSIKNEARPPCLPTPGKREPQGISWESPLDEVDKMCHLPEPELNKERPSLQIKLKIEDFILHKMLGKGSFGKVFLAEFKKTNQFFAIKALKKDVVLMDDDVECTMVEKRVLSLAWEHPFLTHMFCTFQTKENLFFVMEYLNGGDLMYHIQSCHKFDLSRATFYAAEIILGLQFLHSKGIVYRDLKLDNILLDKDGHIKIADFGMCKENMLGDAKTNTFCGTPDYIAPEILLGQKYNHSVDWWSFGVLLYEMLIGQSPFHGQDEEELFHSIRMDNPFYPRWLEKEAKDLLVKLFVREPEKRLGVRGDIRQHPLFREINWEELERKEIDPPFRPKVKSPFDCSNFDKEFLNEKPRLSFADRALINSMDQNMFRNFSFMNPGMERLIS
Rho-associated protein kinase 1 (Homo sapiens), sequence (Q13464 2-1354 limits assumed): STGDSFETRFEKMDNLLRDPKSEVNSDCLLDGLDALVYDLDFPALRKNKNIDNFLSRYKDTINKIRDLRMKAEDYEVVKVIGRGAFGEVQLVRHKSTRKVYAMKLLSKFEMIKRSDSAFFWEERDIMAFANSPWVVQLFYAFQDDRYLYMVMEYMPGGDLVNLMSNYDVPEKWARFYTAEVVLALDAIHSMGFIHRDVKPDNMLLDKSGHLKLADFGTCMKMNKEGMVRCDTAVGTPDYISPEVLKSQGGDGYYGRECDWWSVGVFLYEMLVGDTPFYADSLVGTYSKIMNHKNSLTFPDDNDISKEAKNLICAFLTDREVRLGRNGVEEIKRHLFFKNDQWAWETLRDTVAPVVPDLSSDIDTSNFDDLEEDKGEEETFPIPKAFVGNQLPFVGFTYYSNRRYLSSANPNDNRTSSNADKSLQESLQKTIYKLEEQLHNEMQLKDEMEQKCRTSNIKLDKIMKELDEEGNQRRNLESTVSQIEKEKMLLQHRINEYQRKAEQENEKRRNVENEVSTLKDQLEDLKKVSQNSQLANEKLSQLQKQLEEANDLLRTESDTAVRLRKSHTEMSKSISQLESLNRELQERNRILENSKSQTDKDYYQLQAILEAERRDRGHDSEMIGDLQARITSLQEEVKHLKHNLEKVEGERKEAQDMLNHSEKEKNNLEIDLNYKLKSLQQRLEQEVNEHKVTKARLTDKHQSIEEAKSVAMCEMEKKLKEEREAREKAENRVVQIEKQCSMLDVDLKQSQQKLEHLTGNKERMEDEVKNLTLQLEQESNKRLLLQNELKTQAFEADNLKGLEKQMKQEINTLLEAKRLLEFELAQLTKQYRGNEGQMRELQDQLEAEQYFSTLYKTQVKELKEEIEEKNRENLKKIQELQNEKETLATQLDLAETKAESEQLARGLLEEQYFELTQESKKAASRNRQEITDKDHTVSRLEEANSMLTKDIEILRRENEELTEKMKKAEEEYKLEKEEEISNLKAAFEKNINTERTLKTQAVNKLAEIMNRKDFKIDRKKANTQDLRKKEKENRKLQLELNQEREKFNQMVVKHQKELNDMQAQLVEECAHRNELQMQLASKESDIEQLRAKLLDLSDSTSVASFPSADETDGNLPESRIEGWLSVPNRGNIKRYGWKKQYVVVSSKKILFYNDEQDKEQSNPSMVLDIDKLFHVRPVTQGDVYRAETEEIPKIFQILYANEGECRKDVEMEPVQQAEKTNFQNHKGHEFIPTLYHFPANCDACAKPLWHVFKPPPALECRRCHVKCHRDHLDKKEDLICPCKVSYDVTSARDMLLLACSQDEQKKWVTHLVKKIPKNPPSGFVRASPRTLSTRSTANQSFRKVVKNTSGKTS

What is called inhibition is the relative decrease from the control value, in per cent. In the case of `NS(=O)(=O)c1ccc(Nc2cc(-c3ccc(O)c(F)c3)n[nH]2)cc1`, the inhibition in [1] was -0.85%; in test [2], -0.61%; in [3] it was 0.05%; in test [4] it was -1.75%; in test [5] it was -1.1%; in test [6], -0.96%. Besides, the inhibition in test [7] is 0.72%; in [8], -1.96%; in test [9], 4.59%; in test [10], -2.32%; in [11], 2.89%; in [12], -2.85%. Further, the inhibition is 0.82% in test [13]; -1.74% in test [14]; -1% in [15]; -1.16% in [16]; 0.01% in test [17]; -0.97% in test [18]. The values for the inhibition in test [19] and in [20] were -1.36% and -0.2%, respectively.
